Screens (PubChem)
A549 tox: kills or reduces viability of A549 cells in Nrf2 counter-screen; Potency, µM (doses to about 46 µM), most hits filed as inhibitors; actives 0.16% (n = 390,000); AID 504648; A549 ARE-Fluc cells, CellTiter-Fluor viability, 18-24 h
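A549 ARE_Fluc cells in 5% FBS OPTI-MEM were exposed to compounds in concentration-response for 18-24 h at 37 deg C. Viability was read by CellTiter-Fluor fluorescence (Ex 405/Em 525) after 30 min, before the luciferase read.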
TGFb SMAD3 inh: blocks TGF-b signaling. HepG2 CAGA-GFP TGF-b/SMAD3 reporter, GFP fluorescence, 18 h; TGF-beta stimulated, 500 pg/mL final. Potency, µM (titrated, usually from 46.1 µM), most hits filed as inhibitors. actives 1.2% (n = 410,000); further: nearly all actives have a fitted effect of over 65% in size
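HEPG2 CAGA-GFP reporter cells (1000/well, DMEM with 1% FBS) received compounds, then recombinant TGF-beta at 500 pg/mL final for 18 hours at 37 degrees C. Per-cell GFP summed per well was normalised to unstimulated and stimulated DMSO controls before curve fitting.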
S2 tox: reduces viability in counter-screen for ATXN expression inhibitors | Potency, µM (top dose mostly 56.7 µM), usual class: cytotoxic | S2 cells (HEK-293 line with an ATXN2-luciferase reporter) viability, CellTiter-Fluor protease fluorescence, 24 h | actives 0.49% (n = 400,000); further: nearly all actives have a fitted effect of over 40% in size
Nrf2 block: Nrf2 pathway inhibition | Potency, µM (series often up to 46 µM), usual class: inhibitors | actives 2.1% (n = 360,000) | AID 504444 | A549 ARE-Fluc reporter, luciferase luminescence, 18-24 h; further: nearly all actives have a fitted effect of over 60% in size
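Concentration-response testing used A549 ARE_Fluc cells at 5000 cells/well. Following an 18-24 h compound incubation, viability was read by fluorescence (Ex 405/Em 525) and luciferase output by luminescence.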
HepG2 viability: kills HepG2 cells in TGF-b inhibitor counter-screen | HepG2 CAGA-GFP viability, ATP luminescence, 18 h | Potency, µM (doses to about 46.1 µM), most hits filed as cytotoxic | actives 0.76% (n = 410,000) | AID 588856
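HepG2 CAGA-GFP cells (1000/well, DMEM with 1% FBS) received compound, then TGF-beta at 500 pg/mL final, and were incubated 18 hours at 37 degrees C. Viability was read by CellTiter-Glo luminescence. Media-only wells were set as complete cell-killing and DMSO as no toxicity.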
ATXN2 expr inh: reduces ATXN2 reporter expression in HEK-293 cells; HEK-293 ATXN2-luciferase reporter, luminescence, 24 h; Potency, µM (titrated, usually from 57 µM), usual class: inhibitors; actives 0.72% (n = 360,000); AID 1745845; further: nearly all actives have a fitted effect of over 55% in size
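qHTS (up to 57 uM final) was run with 24 h compound exposure of reporter cells at 37 °C. Each well was multiplexed: SteadyGlo luminescence measured ATXN2-luciferase expression after a fluorogenic Gly-Phe-AFC viability readout (25 uM final).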
A number is an active result; 0 = inactive; ? = inconclusive; - = no result given; [ ] = dose if it differs, or a comment. Only some compounds are listed: those with a hit (about 3.8% of all), similar ones and a draw of the others. The call rests on the fitted dose curve; in most records, active means well fitted curve in the direction sought with a large enough effect; inconclusive means small, poorly fitted or top-dose-only effect, or another doubt; inactive means no such curve, though single readings can be large; an effect the other way counts as inactive or inconclusive.

SMILES | A549 tox | TGFb SMAD3 inh | S2 tox | Nrf2 block | HepG2 viability | ATXN2 expr inh
COc1ccc(NC(=O)[C@@H]2O[C@H](CO)[C@H](O)[C@H](O)[C@H]2O)cc1F | - | 0 | 0 | - | 0 | 0
O=C(c1ccccn1)N(Cc1ccco1)C1(C(=O)NC2CCCC2)CCCCC1 | 0 | 0 | ? | 0 | 0 | 0
CC(N=C1NS(=O)(=O)c2ccccc21)C(=O)Nc1ccc(F)cc1Cl (stereo unspecified) | 0 | 0 | - | 0 | 0 | -
Cc1ccc(NC(=O)C2CCN(c3ncnc4c3nc3n4CCCCC3)CC2)cc1Cl | ? | 0 | 0 | 13µM | 0 | 0
N=C1SCC(=O)N1c1ccccc1Cl | 0 | 0 | 0 | 0 | 0 | 0
CC(C)CNS(=O)(=O)c1ccc(CCC(=O)Nc2cc(Cl)ccc2Oc2ccccc2)cc1 | 0 | 0 | 0 | - | 0 | 0
CCCCCc1ccc(C(=O)CCC(=O)OCC(=O)N(CC)c2c(N)n(Cc3ccccc3)c(=O)[nH]c2=O)cc1 | 0 | ? | ? | 0 | 0 | ?
CCN1C(C(=O)c2ccccc2)=C(OC(=O)COc2ccc(C)cc2)c2ccccc2S1(=O)=O | ? | 0 | - | 23.1µM | 0 | -
Cc1ccccc1NC(=O)c1sc2nc(-c3ccncc3)ccc2c1N | 0 | 0 | 0 | 26µM | 0 | 20µM
Oc1cc(-c2ccncc2)cc2cccnc12 | 0 | ? | 0 | 0 | 11µM | 3.5µM
Cc1cc(C)cc(OCC(=O)N/N=C/c2ccc([N+](=O)[O-])o2)c1 | ? | ? | ? | 21µM | 0 | ?
CCOC(=O)[C@]12CCC=C1N(CCC1=CCCCC1)C(=O)[C@H](CC(=O)N1CCOCC1)C2 | - | - | 0 | - | - | 0
COc1ccccc1N(C)S(=O)(=O)c1ccc(C(=O)Nc2ccc3nc(C)sc3c2)cc1 | 0 | ? | ? | 18µM | 0 | ?
COc1ccc(NC(=O)c2sc3nc(C)nc(N4CCN(c5ccccn5)CC4)c3c2C)cc1Cl | 0 | 0 | 0 | ? | 0 | 0
O=C(Nc1ccc(O)c2c(=O)cc(-c3ccccc3Cl)oc12)c1ccccc1Cl | 0 | 0 | 0 | 0 | 0 | 0
O=[N+]([O-])c1cc2c(c(CSc3nnc(Nc4ccccc4)s3)c1)OCOC2 | 0 | 0 | 0 | 0 | 0 | 0
Nc1nc(N)c2cc([N+](=O)[O-])ccc2n1 | 0 | 0 | 0 | 0 | 0 | 0
N#Cc1ccc(-c2csc(NNC(=O)c3ccc(Br)cc3)n2)cc1 | ? | ? | ? | - | 0 | ?
Cc1ccc(CN2CCSc3ccc(C(=O)N4CCN(c5ccccc5)CC4)cc32)cc1 | 0 | 0 | 0 | 0 | 0 | 0
CCCCc1ccc(-n2nc3ccc(NC(=O)c4cc5ccccc5o4)cc3n2)cc1 | 0 | ? | 22µM | 0 | 0 | ?
O=C(CC12CC3CC(CC(Br)(C3)C1)C2)NC1CCCC1 | 0 | 0 | 0 | 0 | 0 | 0
N#Cc1c(NC(=O)C2CCCO2)sc2c1CCCCCC2 (stereo unspecified) | 0 | 0 | 0 | 0 | 0 | 0
CCCCCN(C(=O)CCC(=O)OCC(=O)c1ccc(C(C)CC)cc1)c1c(N)n(CCCC)c(=O)[nH]c1=O (stereo unspecified) | ? | 0 | 0 | 10µM | 0 | 0
CC[C@]12c3[nH]c4cc(CCC(=O)N(C)C)ccc4c3CCN1C(=O)[C@@H](CC(=O)NCCC1=CCCCC1)C[C@@H]2C(=O)N1CCN(C(=O)c2ccco2)CC1 | 0 | 0 | 0 | 0 | 0 | 0
Oc1cccc2ccc(Nc3ccccn3)nc12 | 4.11µM | ? | - | ? | 5.62µM | 0
SMILES | A549 tox | TGFb SMAD3 inh | S2 tox | Nrf2 block | HepG2 viability | ATXN2 expr inh
Cc1ccc(NC(=O)CSc2nc(=O)n(CCN(C)C)c3c2CCCC3)cc1Cl | 0 | 0 | 0 | 0 | 0 | 0
CCSc1ncc(Cl)c(C(=O)N(Cc2ccc(N(C)C)cc2)Cc2ccco2)n1 | 0 | - | - | 18µM | 0 | -
COc1ccc(C(=O)/C=C/c2ccc(OC)c(Cn3nnc4ccccc43)c2)cc1 | ? | 0 | 0 | 21µM | 0 | 0
Nc1ccc(-c2nc3ccc(N)cc3s2)cc1 | 0 | 0 | 0 | ? | 0 | 20µM
CCOc1ccc(-c2cc(CCCC(=O)Nc3cccc(OC)c3)no2)cc1 | 0 | 0 | 0 | ? | 0 | 8.9µM
Cc1cc(OCC(=O)N2CCc3ccccc3C2)c2c(-c3ccccc3)cc(=O)oc2c1 | 0 | ? | 0 | 16µM | 0 | ?
Cc1ccc(S(=O)(=O)N2CC3(O)CN(C(=O)OC(C)C)N(C(=O)OC(C)C)CC3(OC(=O)Nc3c(C)noc3C)C2)cc1 (stereo unspecified) | - | 0 | ? | - | 0 | 0
COC(=O)c1cccc(NC(=O)Nc2ccc(Cl)c(Cl)c2)c1 | ? | ? | 0 | ? | 11µM | ?
S=C(Nc1ccccc1)N1CCC(Cc2ccccc2)CC1 | 0 | 0 | 0 | 16µM | 0 | 0
Cc1ccc(F)c(NC(=O)c2ccc(Cn3cc(Cl)cn3)cc2)c1 | 0 | 0 | ? | ? | 0 | 0
CCOC(=O)c1ccc(NC(=S)NNC(=O)C2(C)CC2(Cl)Cl)cc1 (stereo unspecified) | 0 | 0 | 0 | 0 | 0 | 0
CCC1=NN(C(=O)c2ccc(C)cc2)C(O)(c2ccc(Br)cc2)C1 (stereo unspecified) | 0 | 0 | 0 | 0 | 0 | 0
COc1cc(NC(=O)CSc2ncnc3scc(-c4ccccc4)c23)c(C(=O)O)cc1OC | 0 | 0 | 0 | 0 | 0 | ?
COc1ccc(NC(=O)C2(C)CCN2Cc2ccc(C(C)C)cc2)cc1OC (stereo unspecified) | - | 0 | ? | - | 0 | 0
COC(=O)c1cc2c(ccn2-c2ccc(F)cc2)n1Cc1ccc(OC)cc1 | 0 | 0 | 0 | ? | 0 | 0
Cc1cc(SCC(=O)Nc2cccc(S(=O)(=O)NC3=NCCCCC3)c2)nc2ccccc12 | 0 | 11µM | 0 | ? | 0 | -
C=CCn1cccc(C(=O)Nc2ccc(OCC)cc2)c1=O | 0 | 0 | 0 | 12µM | 0 | 0[11.3 µM]
COc1ccc(C[C@H]2CN3C(=NC[C@H]3Cc3ccccc3)N2CCNC(=O)CCC2CCCCC2)cc1 | 0 | ? | 35µM | 0 | 0 | 35µM
COc1cc(/C=C/C(=O)Nc2ccc(OC)c(S(=O)(=O)N3CCOCC3)c2)ccc1OC(F)F | 0 | ? | ? | 18µM | 0 | ?
COc1ccc(-c2nc3sc(CCNC(=O)c4cc(Cl)ccc4OC)c(C)n3n2)cc1 | ? | 0 | 25µM | - | 0 | ?
CC(C)C[C@H](NC(=O)c1nc[nH]c1C(=O)NC1CCN(C(=O)OC(C)(C)C)CC1)C(=O)OCc1ccccc1 | 0 | ? | ? | 0 | 12.6µM | ?
